ChEMBL document CHEMBL1157539, “Thousands of chemical starting points for antimalarial lead identification” (Nature, 2010)

System: Plasmodium falciparum
Test: GSK_TCMDC: Inhibition of Plasmodium falciparum 3D7 in whole red blood cells, using parasite LDH activity as an index of growth. Test compounds present at 2uM
Format: functional

SMILES	Inhibition
CC(=O)Nc1nc(C(=O)Nc2ccc(-c3ccc(-c4nc5ccccc5[nH]4)cc3)cc2)cs1	100%
CCOc1cc(Cc2cnc(N)nc2N)cc(OCC)c1OCCCCC(=O)OC	95%
CCN(CC)Cc1cc(Nc2ccnc3cc(Cl)ccc23)ccc1O.Cl.Cl.Cl	100%
Cc1[nH]c(C)c(-c2ccc(-c3cccc(C(F)(F)F)c3)nc2)c(=O)c1Br	97%
Cl.OC(c1ccccc1)C1CN(CCC2CC3CCC2C3)CCC1(O)c1ccccc1 (configuration not stated)	97%
Cc1cccc2nc(-c3ccc(-c4ccc(CN5CCCCC5)cc4)cc3)[nH]c12.O=C(O)C(F)(F)F	100%
COCCNC(=O)C(CNC(=O)c1ccc2c(c1)OCO2)NC(=O)c1ccc(-c2ccccc2)cc1 (configuration not stated)	90%
Br.Oc1ccccc1CCNC1CCc2ccccc2C1 (configuration not stated)	96%
Cc1cccc2nc(-c3ccc(-c4cccc(CNCCCNS(C)(=O)=O)c4)s3)[nH]c12.O=C(O)C(F)(F)F	99%
O=C(Nc1cccc(-c2cccc(-c3nc4ccccc4[nH]3)c2)c1)Nc1ccc2c(c1)OCO2	100%
Cc1ccc2[nH]c(C)cc(=NN=Cc3ccccc3Cl)c2c1	100%
Cl.NC(=O)c1cnc2cc(-c3ccoc3)ccc2c1Nc1ccc(NC(=O)Nc2ccccc2Cl)cc1	100%
Nc1ncc(-c2cn[nH]c2)cc1-c1nc2ccc(Cl)cc2[nH]1	100%
CCn1ccc2c(N3CCCS3(=O)=O)cc(C(=O)N[C@@H](Cc3ccccc3)[C@H](O)CNC3CCCCC3)cc21	97%
COc1c(C2CCN(CCCCNC(=O)c3ccc(-c4ccc(Cl)cc4)c(OCCN(C)C)c3)CC2)ccc2c1CCCC2	100%
Cn1cnc(CCNC(=O)c2ccc(-c3cccc(-c4nc5cc(F)ccc5[nH]4)c3)cc2)c1	100%
CCN(CCCN1CCCCC1)c1cc(C)nc(Nc2cccc(OC(F)(F)F)c2)n1.O=C(O)C(F)(F)F	100%
CC(Nc1ccc2c(c1)CCC2)C(=O)Nc1cc(C(F)(F)F)ccc1N1CCOCC1 (configuration not stated)	100%
CN1CCC(NCc2ccc(-c3ccc(Cl)cc3)cc2)CC1	99%

SMILES	Inhibition
CN(C)CCNCc1cccc(-c2ccc3c(Nc4ccc(Oc5ccccc5)cc4)ccnc3c2)c1	100%
CN(C)c1ccc(-c2csc(C(=O)NC3CCN(CCC(C)(C)C)C3)c2)cc1.O=C(O)C(F)(F)F (configuration not stated)	95%
CN(C)CCN(C)Cc1cccc(-c2ccc3c(Nc4cc(O)c(Cl)cc4F)ccnc3c2)c1	100%
O=C(/C=C/c1ccc(Cl)c(Cl)c1)NCCCCCN1CCC(C(=O)Nc2ccc3c(c2)OCO3)CC1	92%
Cc1cc(=O)c(-c2ccc(OCc3ccc(OC(F)(F)F)cc3)cc2)c(C)[nH]1	97%
Cc1ccc(C2=NNC3(S2)C(=O)N(C)c2ccccc23)cc1 (configuration not stated)	82%
CS(=O)(=O)O.FC(F)(F)COc1c(CCNCCCCNCCc2ccc3ccccc3c2OCC(F)(F)F)ccc2ccccc12	100%
COc1cc(F)c2ncc(Cl)c([C@@H](O)CN3CCC(NCc4ccc5c(n4)NC(=O)CO5)CC3)c2c1.Cl	100%
CCCCCN1CCCCC(NS(=O)(=O)c2ccc(C(=O)Nc3cccc(C(F)(F)F)c3)cc2)C1.O=C(O)C(F)(F)F (configuration not stated)	93%
CCCCCCn1c(Sc2ccc(C#N)c([N+](=O)[O-])c2)nnc1-c1ccc(OC)cc1	95%
CCOc1cc(C(C)C)ccc1N1CCN(CCCCNC(=O)c2ccc(NC(=O)c3ccc(Cl)cc3)cc2)CC1	100%
COc1ccc(Br)cc1C1Nc2ccc3ccccc3c2C2=C1C(=O)CC(c1ccccc1)C2 (configuration not stated)	100%
Cc1nc2ccc(-c3ccc(OC(F)(F)F)cc3)cc2c(O)c1C#N	98%
COc1ccc2c(c1)S(=O)(=O)N=C(N1CCCC1c1ccc(Cl)c(Cl)c1)N2C.O=C(O)C(F)(F)F (configuration not stated)	89%
CC(=O)Nc1ccc(C(=O)NC2CCN(c3ccnc4cc(Cl)ccc34)CC2)cc1.O=C(O)C(F)(F)F	100%
C#CCN(Cc1cc2c(=O)[nH]c(N)nc2cc1C)c1ccc(C(=O)N[C@@H](CCC(=O)O)C(=O)O)cc1	92%
CCN(CC)CCNc1nccc(N(C)c2ccc(NC(=O)Nc3cc(C(F)(F)F)ccc3F)cc2)n1.O=C(O)C(F)(F)F	97%
Cc1cccc(Cl)c1S(=O)(=O)Nc1cccc(CCN2CCC(N3CCCCC3)CC2)c1	91%
